# Measured values as given in PubChem BioAssay AID1159580 (chemical genetic matrix, 2015).
# “And” between values parts separate entries of the source, which are not always exact repeats. Equal values may be shown once. About 2,000 (36%) of roughly 5,500 compounds were called active. Not shown: some 18% with an inconclusive outcome. Some of the results follow. Values without a mark were called inactive. Cut-off read from the data, not from the text of the source: active = normalized growth mostly below about 0.91 (no sharp cut-off); inconclusive = no clear call, values can overlap the other calls; inactive = mostly above about 0.92.
# Experiment: chemical genetic growth profiling, strain panel (AID 1159580);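 note: tested at 20 µM; growth read once vehicle control cultures reached saturation at 30 °C; 1 = growth at the plate median or of vehicle wells; lower values mean less growth of the strain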
# Details: S. cerevisiae deletion strains, growth OD
smiles,measurement,setting,value
CN[C@@H]1[C@@H](O[C@H]2O[C@H](CO)[C@@H](N)[C@H](O)[C@H]2O)O[C@H]2C[C@@H](N)[C@H](O[C@H]3[C@H](O)[C@@H](O)[C@H](N)C[C@@H]3N)O[C@@H]2[C@@H]1O,normalized growth,"locus YAL013W, strain DEP1, hits give low values",1.01
same,normalized growth,"locus YAL021C, strain ccr4, hits give low values",1.01
same,normalized growth,"locus YAL026C, strain drs2, hits give low values",0.995
same,normalized growth,"locus YAL030W, strain snc1, hits give low values",1.01
same,normalized growth,"locus YBL061C, strain skt5, hits give low values",1
same,normalized growth,"locus YBR009C, strain hhf1, hits give low values",1.01
same,normalized growth,"locus YBR021W, strain FUR4, hits give low values",1.01
same,normalized growth,"locus YBR023C, strain chs3, hits give low values",1.01
same,normalized growth,"locus YBR171W, strain sec66, hits give low values",1.01
same,normalized growth,"locus YBR229C, strain ROT2, hits give low values",1.02
same,normalized growth,"locus YBR231C, strain swc5, hits give low values",1.02
same,normalized growth,"locus YBR279W, strain paf1, hits give low values",1
same,normalized growth,"locus YCL011C, strain gbp2, hits give low values",1.01
same,normalized growth,"locus YCL016C, strain dcc1, hits give low values",0.994
same,normalized growth,"locus YCL029C, strain bik1, hits give low values",1.01
same,normalized growth,"locus YCL069W, strain vba3, hits give low values",1.02
same,normalized growth,"locus YCR088W, strain abp1, hits give low values",1.01
same,normalized growth,"locus YDL005C, strain med2, hits give low values",0.995
same,normalized growth,"locus YDL035C, strain GPR1, hits give low values",1.03
same,normalized growth,"locus YDL074C, strain BRE1, hits give low values",0.984
same,normalized growth,"locus YDL101C, strain DUN1, hits give low values",1
same,normalized growth,"locus YDL134C, strain PPH21, hits give low values",0.999
same,normalized growth,"locus YDL185W, strain tfp1, hits give low values",0.992
same,normalized growth,"locus YDL192W, strain arf1, hits give low values",1.01
same,normalized growth,"locus YDR001C, strain nth1, hits give low values",1.01
same,normalized growth,"locus YDR069C, strain doa4, hits give low values",1.03
same,normalized growth,"locus YDR101C, strain arx1, hits give low values",1.01
same,normalized growth,"locus YDR137W, strain rgp1, hits give low values",0.702 (active)
same,normalized growth,"locus YDR150W, strain NUM1, hits give low values",1.01
same,normalized growth,"locus YDR159W, strain sac3, hits give low values",1.02
same,normalized growth,"locus YDR162C, strain NBP2, hits give low values",1
same,normalized growth,"locus YDR195W, strain ref2",1.01
same,normalized growth,"locus YDR297W, strain sur2, hits give low values",1.01
same,normalized growth,"locus YDR318W, strain mcm21, hits give low values",1.03
same,normalized growth,"locus YDR334W, strain swr1, hits give low values",0.993
same,normalized growth,"locus YDR335W, strain msn5, hits give low values",1.01
same,normalized growth,"locus YDR388W, hits give low values",1.02
same,normalized growth,"locus YDR392W, strain spt3, hits give low values",0.921
same,normalized growth,"locus YDR502C, strain sam2, hits give low values",0.982
same,normalized growth,"locus YEL003W, strain gim4, hits give low values",1
same,normalized growth,"locus YEL037C, strain rad23, hits give low values",1
same,normalized growth,"locus YEL061C, strain CIN8 (second series), hits give low values",0.999
same,normalized growth,"locus YEL061C, strain CIN8, hits give low values",1.01
same,normalized growth,"locus YER015W, strain faa2, hits give low values",1.02
same,normalized growth,"locus YER016W, strain bim1, hits give low values",1.01
same,normalized growth,"locus YER110C, hits give low values",1.01
same,normalized growth,"locus YER111C, strain swi4, hits give low values",1.01
same,normalized growth,"locus YER155C, strain BEM2 (second series), hits give low values",0.936
same,normalized growth,"locus YER155C, strain BEM2, hits give low values",1.01
same,normalized growth,"locus YER167W, strain BCK2, hits give low values",1.03
same,normalized growth,"locus YFR010W, strain ubp6, hits give low values",1.02
same,normalized growth,"locus YGL078C, strain dbp3, hits give low values",1
same,normalized growth,"locus YGL086W, strain mad1, hits give low values",1.01
same,normalized growth,"locus YGL167C, strain pmr1, hits give low values",1.01
same,normalized growth,"locus YGL173C, strain kem1, hits give low values",1.01
same,normalized growth,"locus YGL227W, strain vid30, hits give low values",0.998
same,normalized growth,"locus YGL240W, strain doc1, hits give low values",1.01
same,normalized growth,"locus YGL248W, strain PDE1, hits give low values",1
same,normalized growth,"locus YGL253W, strain hxk2, hits give low values",1
same,normalized growth,"locus YGR078C, strain PAC10, hits give low values",0.99
same,normalized growth,"locus YGR135W, strain pre9, hits give low values",0.978
same,normalized growth,"locus YGR229C, strain SMI1, hits give low values",1.01
same,normalized growth,"locus YGR252W, strain gcn5, hits give low values",0.989
same,normalized growth,"locus YHR013C, strain ard1, hits give low values",1.07
same,normalized growth,"locus YHR027C, strain rpn1, hits give low values",1
same,normalized growth,"locus YHR030C, strain SLT2, hits give low values",1.01 and 0.961
same,normalized growth,"locus YHR079C, strain IRE1 (second series), hits give low values",0.998
same,normalized growth,"locus YHR079C, strain IRE1, hits give low values",0.962
same,normalized growth,"locus YHR094C, strain hxt1, hits give low values",1.01
same,normalized growth,"locus YHR129C, strain ARP1, hits give low values",1.01
same,normalized growth,"locus YHR142W, strain chs7, hits give low values",0.977
same,normalized growth,"locus YHR200W, strain rpn10, hits give low values",1
same,normalized growth,"locus YIL066C, strain RNR3, hits give low values",1.01
same,normalized growth,"locus YIL073C, strain SPO22, hits give low values",1.04
same,normalized growth,"locus YIL125W, strain kgd1, hits give low values",1
same,normalized growth,"locus YIR030C, strain dcg1, hits give low values",1
same,normalized growth,"locus YJL092W, strain hpr5, hits give low values",1.01
same,normalized growth,"locus YJL095W, strain BCK1 (second series), hits give low values",1.01
same,normalized growth,"locus YJL095W, strain BCK1, hits give low values",0.987 and 0.964
same,normalized growth,"locus YJL115W, strain asf1, hits give low values",0.991
same,normalized growth,"locus YJL129C, strain trk1, hits give low values",1.01
same,normalized growth,"locus YJL134W, strain LCB3, hits give low values",1.01
same,normalized growth,"locus YJL154C, strain vps35, hits give low values",1.01
same,normalized growth,"locus YJL164C, strain tpk1, hits give low values",0.975
same,normalized growth,"locus YJL166W, strain qcr8, hits give low values",1.03
same,normalized growth,"locus YJL168C, strain set2, hits give low values",1
same,normalized growth,"locus YJL187C, strain SWE1 (second series), hits give low values",0.995
same,normalized growth,"locus YJL187C, strain SWE1, hits give low values",1.01
same,normalized growth,"locus YJR043C, strain POL32, hits give low values",1.03
same,normalized growth,"locus YJR066W, strain TOR1, hits give low values",0.911
same,normalized growth,"locus YJR075W, strain HOC1, hits give low values",0.977
